These sequences were tested against pT7_6His-AlfaTag-HOXD13 (human, UniProt P35453 263-343) (assay: PADIT-seq). Conditions: dsDNA, one strand shown.
Chain of pT7_6His-AlfaTag-HOXD13 (P35453 263-343): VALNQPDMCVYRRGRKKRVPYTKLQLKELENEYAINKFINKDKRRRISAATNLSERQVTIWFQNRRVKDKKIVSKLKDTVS

Row | Sequence | binding signal [log2FC]
1 | CTCGAGGATATCAAGATCTGGCCTCGGCGCCGTAAAAGGAACCTCTAGCTAGCCGACTCACTATAGGGATAATCGCCCTGAGCAAAGACC | 1.76 ± 0.0756
2 | CTCGAGGATATCAAGATCTGGCCTCGGCCGCAGTCGCGGAACCTCTAGCTAGCCGACTCACTATAGGGATAATCGCCCTGAGCAAAGACC | -1.09 ± 0.145
3 | CTCGAGGATATCAAGATCTGGCCTCGGCCGCCCATATGGAACCTCTAGCTAGCCGACTCACTATAGGGATAATCGCCCTGAGCAAAGACC | -0.841 ± 0.12
4 | CTCGAGGATATCAAGATCTGGCCTCGGCCTTTTATCCGGAACCTCTAGCTAGCCGACTCACTATAGGGATAATCGCCCTGAGCAAAGACC | 0.939 ± 0.078
5 | CTCGAGGATATCAAGATCTGGCCTCGGCGGGCTAAAAGGAACCTCTAGCTAGCCGACTCACTATAGGGATAATCGCCCTGAGCAAAGACC | -0.851 ± 0.105
6 | CTCGAGGATATCAAGATCTGGCCTCGGCATTTTACGCGGAACCTCTAGCTAGCCGACTCACTATAGGGATAATCGCCCTGAGCAAAGACC | 2.16 ± 0.0812
7 | CTCGAGGATATCAAGATCTGGCCTCGGCGCGTACGCGGGAACCTCTAGCTAGCCGACTCACTATAGGGATAATCGCCCTGAGCAAAGACC | -1.05 ± 0.139
8 | CTCGAGGATATCAAGATCTGGCCTCGGCCTTTTAGTAGGAACCTCTAGCTAGCCGACTCACTATAGGGATAATCGCCCTGAGCAAAGACC | 1.19 ± 0.0808
9 | CTCGAGGATATCAAGATCTGGCCTCGGCTTTTTAACGGGAACCTCTAGCTAGCCGACTCACTATAGGGATAATCGCCCTGAGCAAAGACC | 1.89 ± 0.0968
10 | CTCGAGGATATCAAGATCTGGCCTCGGCGTTTTAATAGGAACCTCTAGCTAGCCGACTCACTATAGGGATAATCGCCCTGAGCAAAGACC | 2.63 ± 0.0918
11 | CTCGAGGATATCAAGATCTGGCCTCGGCCAGGTAAAAGGAACCTCTAGCTAGCCGACTCACTATAGGGATAATCGCCCTGAGCAAAGACC | 0.0831 ± 0.0976
12 | CTCGAGGATATCAAGATCTGGCCTCGGCGCGTATGCGGGAACCTCTAGCTAGCCGACTCACTATAGGGATAATCGCCCTGAGCAAAGACC | -1.09 ± 0.121
13 | CTCGAGGATATCAAGATCTGGCCTCGGCGCGCTAAAAGGAACCTCTAGCTAGCCGACTCACTATAGGGATAATCGCCCTGAGCAAAGACC | -0.366 ± 0.0916
14 | CTCGAGGATATCAAGATCTGGCCTCGGCATTTTAGCTGGAACCTCTAGCTAGCCGACTCACTATAGGGATAATCGCCCTGAGCAAAGACC | -0.225 ± 0.108
15 | CTCGAGGATATCAAGATCTGGCCTCGGCTGCTTAAAAGGAACCTCTAGCTAGCCGACTCACTATAGGGATAATCGCCCTGAGCAAAGACC | 0.659 ± 0.091
16 | CTCGAGGATATCAAGATCTGGCCTCGGCTGGTTAAAAGGAACCTCTAGCTAGCCGACTCACTATAGGGATAATCGCCCTGAGCAAAGACC | 1.48 ± 0.0798
17 | CTCGAGGATATCAAGATCTGGCCTCGGCACGTTAAAAGGAACCTCTAGCTAGCCGACTCACTATAGGGATAATCGCCCTGAGCAAAGACC | 1.42 ± 0.0726
18 | CTCGAGGATATCAAGATCTGGCCTCGGCTCTCCACGCGGAACCTCTAGCTAGCCGACTCACTATAGGGATAATCGCCCTGAGCAAAGACC | -0.925 ± 0.119
19 | CTCGAGGATATCAAGATCTGGCCTCGGCTTTTTAGATGGAACCTCTAGCTAGCCGACTCACTATAGGGATAATCGCCCTGAGCAAAGACC | 0.28 ± 0.11
20 | CTCGAGGATATCAAGATCTGGCCTCGGCAATTTAAAAGGAACCTCTAGCTAGCCGACTCACTATAGGGATAATCGCCCTGAGCAAAGACC | 2.32 ± 0.0729

Row | Sequence | binding signal [log2FC]
21 | CTCGAGGATATCAAGATCTGGCCTCGGCTTTTTACTAGGAACCTCTAGCTAGCCGACTCACTATAGGGATAATCGCCCTGAGCAAAGACC | 3.21 ± 0.0865
22 | CTCGAGGATATCAAGATCTGGCCTCGGCATGCCACGCGGAACCTCTAGCTAGCCGACTCACTATAGGGATAATCGCCCTGAGCAAAGACC | -1.08 ± 0.113
23 | CTCGAGGATATCAAGATCTGGCCTCGGCATTTTACATGGAACCTCTAGCTAGCCGACTCACTATAGGGATAATCGCCCTGAGCAAAGACC | 2.14 ± 0.0807
24 | CTCGAGGATATCAAGATCTGGCCTCGGCTTAATAAAAGGAACCTCTAGCTAGCCGACTCACTATAGGGATAATCGCCCTGAGCAAAGACC | 2.67 ± 0.0794
25 | CTCGAGGATATCAAGATCTGGCCTCGGCGCGCTTGCGGGAACCTCTAGCTAGCCGACTCACTATAGGGATAATCGCCCTGAGCAAAGACC | -0.651 ± 0.137
26 | CTCGAGGATATCAAGATCTGGCCTCGGCTAGTTAAAAGGAACCTCTAGCTAGCCGACTCACTATAGGGATAATCGCCCTGAGCAAAGACC | 2.53 ± 0.0756
27 | CTCGAGGATATCAAGATCTGGCCTCGGCTTTTTACAAGGAACCTCTAGCTAGCCGACTCACTATAGGGATAATCGCCCTGAGCAAAGACC | 3.28 ± 0.0787
28 | CTCGAGGATATCAAGATCTGGCCTCGGCGTTTTATGGGGAACCTCTAGCTAGCCGACTCACTATAGGGATAATCGCCCTGAGCAAAGACC | 3.21 ± 0.0773
29 | CTCGAGGATATCAAGATCTGGCCTCGGCGCGTGGCCAGGAACCTCTAGCTAGCCGACTCACTATAGGGATAATCGCCCTGAGCAAAGACC | -1.04 ± 0.128
30 | CTCGAGGATATCAAGATCTGGCCTCGGCTAAGTAAAAGGAACCTCTAGCTAGCCGACTCACTATAGGGATAATCGCCCTGAGCAAAGACC | 0.166 ± 0.108
31 | CTCGAGGATATCAAGATCTGGCCTCGGCCATTTAAAAGGAACCTCTAGCTAGCCGACTCACTATAGGGATAATCGCCCTGAGCAAAGACC | 2.3 ± 0.0841
32 | CTCGAGGATATCAAGATCTGGCCTCGGCGGACCACGCGGAACCTCTAGCTAGCCGACTCACTATAGGGATAATCGCCCTGAGCAAAGACC | -0.846 ± 0.11
33 | CTCGAGGATATCAAGATCTGGCCTCGGCCATGTAAAAGGAACCTCTAGCTAGCCGACTCACTATAGGGATAATCGCCCTGAGCAAAGACC | 1.41 ± 0.0975
34 | CTCGAGGATATCAAGATCTGGCCTCGGCGCCCTAAAAGGAACCTCTAGCTAGCCGACTCACTATAGGGATAATCGCCCTGAGCAAAGACC | 0.248 ± 0.0833
35 | CTCGAGGATATCAAGATCTGGCCTCGGCCGCATCCGCGGAACCTCTAGCTAGCCGACTCACTATAGGGATAATCGCCCTGAGCAAAGACC | -0.957 ± 0.122
36 | CTCGAGGATATCAAGATCTGGCCTCGGCCGACTAAAAGGAACCTCTAGCTAGCCGACTCACTATAGGGATAATCGCCCTGAGCAAAGACC | -0.753 ± 0.121
37 | CTCGAGGATATCAAGATCTGGCCTCGGCGGCCTAAAAGGAACCTCTAGCTAGCCGACTCACTATAGGGATAATCGCCCTGAGCAAAGACC | -0.691 ± 0.105
38 | CTCGAGGATATCAAGATCTGGCCTCGGCTTTTTAGCGGGAACCTCTAGCTAGCCGACTCACTATAGGGATAATCGCCCTGAGCAAAGACC | -0.0861 ± 0.121
39 | CTCGAGGATATCAAGATCTGGCCTCGGCCTCGTAAAAGGAACCTCTAGCTAGCCGACTCACTATAGGGATAATCGCCCTGAGCAAAGACC | 3.09 ± 0.0876

Reference: publication doi:10.1101/2024.03.05.583629
